The values below come from PMC7862700, “An all-to-all approach to the identification of sequence-specific readers for epigenetic DNA modifications on cytosine”.

Holding throughout (assay): DAPPL (digital affinity profiling via proximity ligation, sequencing); 10 mM Tris-HCl pH 7.5, 50 mM NaCl, 1 mM DTT, 4% glycerol, room temperature, 30 min; GST-TFs on glutathione beads, 16-mer random dsDNA library, 0.1% formaldehyde crosslink after washing; high values mean tight binding
One test deals with T1, FLI1 (Homo sapiens, UniProt Q01543 1-452).
T1 sequence: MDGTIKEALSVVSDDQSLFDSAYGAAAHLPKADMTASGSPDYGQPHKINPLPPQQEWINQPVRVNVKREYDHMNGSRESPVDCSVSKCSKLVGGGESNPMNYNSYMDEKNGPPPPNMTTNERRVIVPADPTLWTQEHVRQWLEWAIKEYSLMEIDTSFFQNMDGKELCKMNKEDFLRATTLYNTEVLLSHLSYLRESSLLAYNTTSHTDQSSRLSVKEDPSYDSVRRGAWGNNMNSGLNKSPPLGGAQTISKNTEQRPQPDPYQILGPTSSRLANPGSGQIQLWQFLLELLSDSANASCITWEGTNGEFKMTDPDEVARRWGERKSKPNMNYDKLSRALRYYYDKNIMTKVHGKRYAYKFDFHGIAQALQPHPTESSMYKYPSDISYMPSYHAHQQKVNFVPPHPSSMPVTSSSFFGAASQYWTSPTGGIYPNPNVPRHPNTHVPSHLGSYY
The conditions noted are these: protein: recombinant; tags: N-terminal GST; dsDNA, one strand shown. An outline of the steps: (§1)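 After expression in yeast as GST fusions, human transcription factors were bound to glutathione beads, DNA-barcoded and mixed with a tag-only sample. The pools were incubated with 200 nmole of a 16-mer random double-stranded DNA library in Tris/NaCl/DTT/glycerol buffer (30 min, room temperature), washed and crosslinked with 0.1% formaldehyde. Proximity ligation with BsaI/T4 ligase ran for 1 h at 37 °C, before PCR amplification and sequencing on an Illumina NextSeq500. Binding signal is a hexamer's read frequency for a factor divided by its frequency for the tag-only sample.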

The next test concerns the target T2, ELK1 (Homo sapiens, UniProt P19419 1-428).
T2 sequence: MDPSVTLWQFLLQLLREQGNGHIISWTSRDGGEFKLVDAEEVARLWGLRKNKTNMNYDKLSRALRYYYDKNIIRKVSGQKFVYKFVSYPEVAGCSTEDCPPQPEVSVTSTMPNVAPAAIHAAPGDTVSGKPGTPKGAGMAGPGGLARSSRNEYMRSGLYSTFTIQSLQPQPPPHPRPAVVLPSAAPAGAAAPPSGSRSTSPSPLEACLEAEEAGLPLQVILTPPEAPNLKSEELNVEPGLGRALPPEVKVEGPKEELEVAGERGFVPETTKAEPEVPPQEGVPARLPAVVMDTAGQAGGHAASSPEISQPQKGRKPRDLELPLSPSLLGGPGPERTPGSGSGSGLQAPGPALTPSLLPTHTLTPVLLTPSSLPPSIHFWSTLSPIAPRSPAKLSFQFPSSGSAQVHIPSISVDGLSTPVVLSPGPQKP
Particulars: protein: recombinant; tags: N-terminal GST; dsDNA, one strand shown. The method, boiled down: as §1

The next test has as its target T3, GABPA (Homo sapiens, UniProt Q06546 1-454).
T3 sequence: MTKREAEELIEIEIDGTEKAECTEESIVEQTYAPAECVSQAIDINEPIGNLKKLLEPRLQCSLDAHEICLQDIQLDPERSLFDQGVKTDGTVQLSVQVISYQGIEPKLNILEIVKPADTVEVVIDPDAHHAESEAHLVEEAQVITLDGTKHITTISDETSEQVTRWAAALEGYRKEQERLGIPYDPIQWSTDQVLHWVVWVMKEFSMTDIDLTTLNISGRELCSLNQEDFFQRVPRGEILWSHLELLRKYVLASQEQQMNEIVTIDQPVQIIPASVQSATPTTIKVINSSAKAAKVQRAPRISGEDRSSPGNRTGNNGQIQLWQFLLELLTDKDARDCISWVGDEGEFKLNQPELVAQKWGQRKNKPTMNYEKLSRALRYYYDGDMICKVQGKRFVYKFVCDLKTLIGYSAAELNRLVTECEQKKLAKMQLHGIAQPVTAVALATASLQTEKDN
The conditions noted are these: protein: recombinant; tags: N-terminal GST; dsDNA, one strand shown. The method, boiled down:
as §1

A further test deals with T4, ERG (Homo sapiens, UniProt P11308 1-479).
T4 sequence: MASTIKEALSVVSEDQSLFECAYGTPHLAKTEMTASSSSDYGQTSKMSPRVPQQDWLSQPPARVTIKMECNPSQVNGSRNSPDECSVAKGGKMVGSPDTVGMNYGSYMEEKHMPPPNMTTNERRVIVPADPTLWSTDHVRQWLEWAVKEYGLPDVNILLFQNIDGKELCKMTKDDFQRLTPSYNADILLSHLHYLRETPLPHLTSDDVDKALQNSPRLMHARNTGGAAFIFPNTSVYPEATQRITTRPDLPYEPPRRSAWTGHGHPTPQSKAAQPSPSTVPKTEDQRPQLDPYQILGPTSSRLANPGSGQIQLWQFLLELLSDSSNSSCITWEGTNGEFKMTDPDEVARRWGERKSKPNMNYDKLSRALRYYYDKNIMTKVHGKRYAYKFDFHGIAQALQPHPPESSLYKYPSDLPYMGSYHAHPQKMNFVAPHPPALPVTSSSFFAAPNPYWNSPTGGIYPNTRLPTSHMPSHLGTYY
Particulars: protein: recombinant; tags: N-terminal GST; dsDNA, one strand shown. The method, boiled down:
as §1

The next test addresses ELF1 (Homo sapiens, UniProt P32519 1-619). The conditions noted are these: protein: recombinant; tags: N-terminal GST; dsDNA, one strand shown. An outline of the steps: as §1
For the next test, the target named is T5, EHF (Homo sapiens, UniProt Q9NZC4 1-300).
T5 sequence: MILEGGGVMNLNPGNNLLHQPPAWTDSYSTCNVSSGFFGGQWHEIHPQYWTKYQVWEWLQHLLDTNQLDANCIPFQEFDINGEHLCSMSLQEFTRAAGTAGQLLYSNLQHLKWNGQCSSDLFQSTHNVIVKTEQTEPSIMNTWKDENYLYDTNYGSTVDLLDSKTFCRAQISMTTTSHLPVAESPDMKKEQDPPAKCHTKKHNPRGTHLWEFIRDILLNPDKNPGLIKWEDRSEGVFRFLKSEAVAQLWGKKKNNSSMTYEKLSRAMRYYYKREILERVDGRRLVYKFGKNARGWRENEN
Particulars: protein: recombinant; tags: N-terminal GST; dsDNA, one strand shown. An outline of the steps:
as §1

The next test concerns the target SPI1 (Homo sapiens, UniProt P17947 1-270). Particulars: protein: recombinant; tags: N-terminal GST; dsDNA, one strand shown. The method, boiled down:
as §1

For the next test, the target named is SPIB (Homo sapiens, UniProt Q01892 1-262). Particulars: protein: recombinant; tags: N-terminal GST; dsDNA, one strand shown. An outline of the steps: as §1
The target in the next test is T6, ELK3 (Homo sapiens, UniProt P41970 1-407).
T6 sequence: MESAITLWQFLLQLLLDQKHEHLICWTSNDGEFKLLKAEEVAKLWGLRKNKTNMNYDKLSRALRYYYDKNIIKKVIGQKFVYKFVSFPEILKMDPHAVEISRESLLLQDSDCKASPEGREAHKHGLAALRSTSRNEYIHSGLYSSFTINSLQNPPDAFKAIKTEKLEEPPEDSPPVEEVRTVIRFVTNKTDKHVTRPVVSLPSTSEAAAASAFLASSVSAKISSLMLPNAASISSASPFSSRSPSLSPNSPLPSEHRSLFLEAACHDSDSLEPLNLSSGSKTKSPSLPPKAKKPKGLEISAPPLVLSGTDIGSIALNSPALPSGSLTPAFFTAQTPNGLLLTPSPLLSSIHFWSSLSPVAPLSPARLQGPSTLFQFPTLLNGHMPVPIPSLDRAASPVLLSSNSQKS
The conditions noted are these: protein: recombinant; tags: N-terminal GST; dsDNA, one strand shown. An outline of the steps: as §1

A further test concerns the target T7, FEV (Homo sapiens, UniProt Q99581 1-238).
T7 sequence: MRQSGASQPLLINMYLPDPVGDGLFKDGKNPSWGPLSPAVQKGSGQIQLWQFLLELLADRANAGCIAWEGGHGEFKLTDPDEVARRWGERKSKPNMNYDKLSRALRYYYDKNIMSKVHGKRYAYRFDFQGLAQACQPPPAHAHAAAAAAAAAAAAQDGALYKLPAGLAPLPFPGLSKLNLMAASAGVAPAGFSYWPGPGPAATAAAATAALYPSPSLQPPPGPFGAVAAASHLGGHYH
Particulars: protein: recombinant; tags: N-terminal GST; dsDNA, one strand shown. The method, boiled down:
as §1

A further test has as its target ETV5 (Homo sapiens, UniProt P41161 1-510). Particulars: protein: recombinant; tags: N-terminal GST; dsDNA, one strand shown. An outline of the steps:
as §1

The next test has as its target HSF1 (Homo sapiens, UniProt Q00613 1-529). The conditions noted are these: protein: recombinant; tags: N-terminal GST; chain copies: 3; dsDNA, one strand shown. An outline of the steps:
as §1

The target of the next test is T8, SPIC (Homo sapiens, UniProt Q8N5J4 1-248).
T8 sequence: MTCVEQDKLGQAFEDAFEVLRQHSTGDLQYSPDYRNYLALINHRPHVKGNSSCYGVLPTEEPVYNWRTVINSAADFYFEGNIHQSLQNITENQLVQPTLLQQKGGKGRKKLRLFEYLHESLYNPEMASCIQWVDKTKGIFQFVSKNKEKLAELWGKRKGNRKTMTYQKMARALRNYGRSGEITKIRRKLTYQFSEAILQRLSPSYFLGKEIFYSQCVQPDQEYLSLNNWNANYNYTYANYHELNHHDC
The conditions noted are these: protein: recombinant; tags: N-terminal GST; dsDNA, one strand shown. An outline of the steps: as §1

Another test deals with ELF4 (Homo sapiens, UniProt Q99607 1-663). Particulars: protein: recombinant; tags: N-terminal GST; dsDNA, one strand shown. The method, boiled down: as §1
The next test has as its target T9, ELK4 (Homo sapiens, UniProt P28324-2 1-405).
T9 sequence: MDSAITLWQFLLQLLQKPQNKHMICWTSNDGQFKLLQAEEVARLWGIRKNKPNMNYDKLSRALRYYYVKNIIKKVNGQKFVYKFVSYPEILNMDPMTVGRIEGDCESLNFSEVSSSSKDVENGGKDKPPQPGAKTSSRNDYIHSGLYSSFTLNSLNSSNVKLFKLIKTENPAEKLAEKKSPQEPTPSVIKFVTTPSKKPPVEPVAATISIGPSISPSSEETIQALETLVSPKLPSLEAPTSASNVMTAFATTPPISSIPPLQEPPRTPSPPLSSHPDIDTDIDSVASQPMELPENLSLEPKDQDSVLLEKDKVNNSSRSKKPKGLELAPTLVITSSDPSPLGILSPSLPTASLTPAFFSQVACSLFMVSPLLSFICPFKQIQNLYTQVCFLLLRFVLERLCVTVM
The conditions noted are these: protein: recombinant; tags: N-terminal GST; dsDNA, one strand shown. An outline of the steps:
as §1

The next test deals with T10, ETV2 (Homo sapiens, UniProt O00321 1-342).
T10 sequence: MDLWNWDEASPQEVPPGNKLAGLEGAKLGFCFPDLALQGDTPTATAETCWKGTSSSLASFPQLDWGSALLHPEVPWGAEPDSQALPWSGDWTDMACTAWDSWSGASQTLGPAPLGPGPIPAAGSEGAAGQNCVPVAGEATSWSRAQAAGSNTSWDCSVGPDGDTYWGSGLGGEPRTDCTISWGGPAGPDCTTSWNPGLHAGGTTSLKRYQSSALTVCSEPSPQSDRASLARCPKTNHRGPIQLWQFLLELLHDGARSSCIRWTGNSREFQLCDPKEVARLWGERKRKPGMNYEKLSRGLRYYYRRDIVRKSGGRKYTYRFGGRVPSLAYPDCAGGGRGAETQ
The conditions noted are these: protein: recombinant; tags: N-terminal GST; dsDNA, one strand shown. An outline of the steps: as §1

For the next test, the target named is T11, ELF3 (Homo sapiens, UniProt P78545 1-371).
T11 sequence: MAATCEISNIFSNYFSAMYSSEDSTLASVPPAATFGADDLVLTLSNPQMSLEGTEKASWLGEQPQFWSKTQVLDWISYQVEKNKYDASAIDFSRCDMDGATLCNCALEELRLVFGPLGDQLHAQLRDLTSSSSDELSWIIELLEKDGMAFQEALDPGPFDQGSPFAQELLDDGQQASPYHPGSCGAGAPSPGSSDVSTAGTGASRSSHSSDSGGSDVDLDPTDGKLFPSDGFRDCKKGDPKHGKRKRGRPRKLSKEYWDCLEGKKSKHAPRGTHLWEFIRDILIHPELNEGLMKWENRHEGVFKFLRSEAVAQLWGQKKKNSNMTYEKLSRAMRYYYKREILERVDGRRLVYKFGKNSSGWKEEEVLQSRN
Particulars: protein: recombinant; tags: N-terminal GST; dsDNA, one strand shown. The method, boiled down:
as §1

Another test deals with ETV1 (Homo sapiens, UniProt P50549 1-477). Particulars: protein: recombinant; tags: N-terminal GST; dsDNA, one strand shown. The method, boiled down:
as §1

HSF1, sequence (Q00613 whole entry): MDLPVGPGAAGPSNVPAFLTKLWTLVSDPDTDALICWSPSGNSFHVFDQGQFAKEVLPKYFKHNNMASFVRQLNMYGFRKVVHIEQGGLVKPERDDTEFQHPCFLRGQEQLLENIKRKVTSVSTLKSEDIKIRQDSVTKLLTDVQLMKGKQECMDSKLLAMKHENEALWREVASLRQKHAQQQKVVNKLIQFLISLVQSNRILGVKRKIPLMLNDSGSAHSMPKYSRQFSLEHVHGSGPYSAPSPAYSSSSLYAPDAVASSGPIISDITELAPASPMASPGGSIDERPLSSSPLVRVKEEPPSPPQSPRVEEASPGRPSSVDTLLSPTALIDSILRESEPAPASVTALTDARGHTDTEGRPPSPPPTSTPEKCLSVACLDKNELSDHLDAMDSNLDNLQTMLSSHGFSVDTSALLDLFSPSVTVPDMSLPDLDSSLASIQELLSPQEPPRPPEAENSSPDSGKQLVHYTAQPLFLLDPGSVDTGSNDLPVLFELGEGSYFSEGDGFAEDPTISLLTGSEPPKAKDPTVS
ETV1, sequence (P50549 whole entry): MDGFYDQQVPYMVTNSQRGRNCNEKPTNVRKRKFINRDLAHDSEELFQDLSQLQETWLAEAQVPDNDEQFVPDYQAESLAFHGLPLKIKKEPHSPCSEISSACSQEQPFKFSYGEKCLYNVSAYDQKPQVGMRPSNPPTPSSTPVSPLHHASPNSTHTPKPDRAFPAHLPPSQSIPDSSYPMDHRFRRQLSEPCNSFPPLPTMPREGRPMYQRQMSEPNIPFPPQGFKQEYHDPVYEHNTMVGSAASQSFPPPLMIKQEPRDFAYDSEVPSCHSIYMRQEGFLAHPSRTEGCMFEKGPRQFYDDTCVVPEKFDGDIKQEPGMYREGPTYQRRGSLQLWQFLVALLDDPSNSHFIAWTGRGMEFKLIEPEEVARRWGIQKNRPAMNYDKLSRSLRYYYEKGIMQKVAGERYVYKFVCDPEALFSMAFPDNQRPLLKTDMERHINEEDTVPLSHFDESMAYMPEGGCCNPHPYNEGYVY
ETV5, sequence (P41161 whole entry): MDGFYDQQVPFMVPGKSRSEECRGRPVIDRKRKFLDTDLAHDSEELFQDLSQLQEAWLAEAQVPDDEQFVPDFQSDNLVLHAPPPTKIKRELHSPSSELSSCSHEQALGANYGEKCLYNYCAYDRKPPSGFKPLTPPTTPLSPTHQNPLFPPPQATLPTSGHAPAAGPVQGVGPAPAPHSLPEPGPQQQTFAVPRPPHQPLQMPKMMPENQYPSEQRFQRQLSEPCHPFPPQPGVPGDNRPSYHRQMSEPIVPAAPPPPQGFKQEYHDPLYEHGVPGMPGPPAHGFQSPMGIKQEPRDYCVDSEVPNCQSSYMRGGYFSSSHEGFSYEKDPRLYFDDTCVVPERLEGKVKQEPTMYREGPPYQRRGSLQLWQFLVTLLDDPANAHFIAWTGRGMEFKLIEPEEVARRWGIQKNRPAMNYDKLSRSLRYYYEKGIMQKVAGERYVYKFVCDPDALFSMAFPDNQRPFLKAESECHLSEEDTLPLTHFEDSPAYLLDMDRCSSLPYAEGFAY
ELF1, sequence (P32519 whole entry): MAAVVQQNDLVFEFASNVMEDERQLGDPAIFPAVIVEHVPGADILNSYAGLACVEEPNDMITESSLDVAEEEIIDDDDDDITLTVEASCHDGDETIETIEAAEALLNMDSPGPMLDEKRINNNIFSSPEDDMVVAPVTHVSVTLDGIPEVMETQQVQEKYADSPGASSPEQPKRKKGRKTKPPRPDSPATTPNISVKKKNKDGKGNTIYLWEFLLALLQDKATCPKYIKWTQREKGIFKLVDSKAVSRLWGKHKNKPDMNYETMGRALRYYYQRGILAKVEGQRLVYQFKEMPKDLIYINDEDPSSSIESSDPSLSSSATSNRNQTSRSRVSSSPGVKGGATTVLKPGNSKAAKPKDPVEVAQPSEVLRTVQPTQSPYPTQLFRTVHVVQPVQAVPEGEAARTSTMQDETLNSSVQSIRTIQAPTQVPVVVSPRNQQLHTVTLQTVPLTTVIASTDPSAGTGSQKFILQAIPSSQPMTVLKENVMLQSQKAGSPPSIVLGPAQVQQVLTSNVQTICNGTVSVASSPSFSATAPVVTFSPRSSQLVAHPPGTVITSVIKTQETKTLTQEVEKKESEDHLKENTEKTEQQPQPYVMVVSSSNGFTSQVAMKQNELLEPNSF
ELF4, sequence (Q99607 whole entry): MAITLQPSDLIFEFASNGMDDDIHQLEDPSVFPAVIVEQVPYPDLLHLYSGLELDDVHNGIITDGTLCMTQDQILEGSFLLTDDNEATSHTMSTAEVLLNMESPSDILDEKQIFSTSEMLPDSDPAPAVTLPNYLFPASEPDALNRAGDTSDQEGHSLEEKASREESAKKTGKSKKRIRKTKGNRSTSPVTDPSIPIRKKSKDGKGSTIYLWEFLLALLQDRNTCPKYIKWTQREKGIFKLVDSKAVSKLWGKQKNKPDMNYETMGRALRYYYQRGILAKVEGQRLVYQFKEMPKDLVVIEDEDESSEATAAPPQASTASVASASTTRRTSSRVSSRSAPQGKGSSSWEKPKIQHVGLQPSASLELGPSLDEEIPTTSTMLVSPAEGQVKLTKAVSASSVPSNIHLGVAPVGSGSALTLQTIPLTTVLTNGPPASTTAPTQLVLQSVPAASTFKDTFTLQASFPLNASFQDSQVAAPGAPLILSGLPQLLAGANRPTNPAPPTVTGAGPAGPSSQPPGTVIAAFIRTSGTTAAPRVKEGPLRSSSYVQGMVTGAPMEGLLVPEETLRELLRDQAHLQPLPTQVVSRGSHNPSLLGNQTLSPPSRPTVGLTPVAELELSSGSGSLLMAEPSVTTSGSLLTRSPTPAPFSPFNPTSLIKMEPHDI
SPIB, sequence (Q01892 whole entry): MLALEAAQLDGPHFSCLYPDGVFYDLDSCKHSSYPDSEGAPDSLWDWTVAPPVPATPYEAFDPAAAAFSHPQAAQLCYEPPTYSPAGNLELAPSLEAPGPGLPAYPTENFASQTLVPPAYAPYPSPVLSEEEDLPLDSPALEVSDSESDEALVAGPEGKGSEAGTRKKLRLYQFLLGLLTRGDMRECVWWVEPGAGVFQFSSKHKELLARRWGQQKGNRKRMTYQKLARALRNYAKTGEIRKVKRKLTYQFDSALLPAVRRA

As to CTTGAC, the binding signal in the test with FLI1 was 1.17 fold enrichment (6-mer frequency, TF over GST control); in the test with ELK1, 1.3 fold enrichment (6-mer frequency, TF over GST control); with GABPA, 1.3 fold enrichment (6-mer frequency, TF over GST control); with ERG, 1.2 fold enrichment (6-mer frequency, TF over GST control); in the test with ELF1 it was 1.2 fold enrichment (6-mer frequency, TF over GST control); in the test with EHF, 1.14 fold enrichment (6-mer frequency, TF over GST control). Moreover, the binding signal with SPI1 is 1.18 fold enrichment (6-mer frequency, TF over GST control); in the test with SPIB, 1.19 fold enrichment (6-mer frequency, TF over GST control); with ELK3 it was 1.23 fold enrichment (6-mer frequency, TF over GST control); in the test with FEV it was 1.18 fold enrichment (6-mer frequency, TF over GST control); with ETV5, 1.14 fold enrichment (6-mer frequency, TF over GST control); with HSF1, 1.02 fold enrichment (6-mer frequency, TF over GST control). Also, the binding signal in the test with SPIC was 1.14 fold enrichment (6-mer frequency, TF over GST control); with ELF4, 1.27 fold enrichment (6-mer frequency, TF over GST control); with ELK4, 1.37 fold enrichment (6-mer frequency, TF over GST control); in the test with ETV2 it was 1.33 fold enrichment (6-mer frequency, TF over GST control); in the test with ELF3, 1.33 fold enrichment (6-mer frequency, TF over GST control); with ETV1 it was 1.33 fold enrichment (6-mer frequency, TF over GST control).
